Data from PubChem BioAssay (EPA / NIEHS).
Results filed as inconclusive are left out. The source made the active and inactive calls. Rule for the calls, unless noted: active = hit-call score of the fitted dose curve at least 0.9, where 1 is the maximum; inconclusive = response in the unintended direction; inactive = score below 0.9.

How the values were obtained:
[1] = molecular target: Cellular tumor antigen p53 (Homo sapiens) (UniProt P04637); test: TOX21_p53_BLA_p4_ratio: Tox21 HCT-116 p53 Agonism Beta-lactamase Assay, Ratio, Phase 4 (AID 2283601)
Sequence of Cellular tumor antigen p53 (Homo sapiens) (P04637 whole entry, looked up): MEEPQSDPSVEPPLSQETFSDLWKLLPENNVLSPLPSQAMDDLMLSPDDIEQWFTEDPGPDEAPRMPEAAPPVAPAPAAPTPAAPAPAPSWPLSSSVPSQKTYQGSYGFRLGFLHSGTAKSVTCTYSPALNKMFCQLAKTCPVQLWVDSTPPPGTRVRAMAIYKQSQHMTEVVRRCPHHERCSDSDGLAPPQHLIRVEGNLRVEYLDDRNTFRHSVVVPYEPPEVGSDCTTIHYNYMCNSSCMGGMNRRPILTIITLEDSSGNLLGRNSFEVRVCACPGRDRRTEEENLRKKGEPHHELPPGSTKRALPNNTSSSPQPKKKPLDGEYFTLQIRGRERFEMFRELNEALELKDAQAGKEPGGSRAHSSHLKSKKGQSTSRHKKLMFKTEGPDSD
Method in brief: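 HCT-116 p53 beta-lactamase reporter cells (4000/well) preincubated 5 h, then compound (217-fold dilution of DMSO stock) for 16 h at 37C. CCF4-AM substrate added 2 h at room temperature; 460/530 nm emission ratio fitted upward versus DMSO.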

[2] = molecular target: Thyroid hormone receptor alpha (Rattus norvegicus) + Thyroid hormone receptor beta (Rattus norvegicus) (UniProt P18113+P63059); test: TOX21_TR_LUC_GH3_Antagonist_Followup: Tox21 GH3 Thyroid Hormone Receptor Antagonism Luciferase Follow-Up Assay (AID 2283942)
Method in brief: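 Antagonist mode: GH3 cells seeded 1,500/well, compounds at 15 concentrations (92 uM to 5nM final) plus T3 at 1.0 nM final, 24 h at 37C. Luciferase read with ONE-Glo after 30 min at room temperature.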

THRA (gene 7067) = THRA (gene 7067) (UniProt P10827); test: TOX21_TRA_COA_Antagonist_Followup_ratio: Tox21 Thyroid Hormone Receptor alpha Antagonism through Coactivator Recruitment Follow-Up Assay, Ratio (AID 2283953)
Sequence of THRA (gene 7067) (P10827 whole entry, looked up, the tested form may be a part): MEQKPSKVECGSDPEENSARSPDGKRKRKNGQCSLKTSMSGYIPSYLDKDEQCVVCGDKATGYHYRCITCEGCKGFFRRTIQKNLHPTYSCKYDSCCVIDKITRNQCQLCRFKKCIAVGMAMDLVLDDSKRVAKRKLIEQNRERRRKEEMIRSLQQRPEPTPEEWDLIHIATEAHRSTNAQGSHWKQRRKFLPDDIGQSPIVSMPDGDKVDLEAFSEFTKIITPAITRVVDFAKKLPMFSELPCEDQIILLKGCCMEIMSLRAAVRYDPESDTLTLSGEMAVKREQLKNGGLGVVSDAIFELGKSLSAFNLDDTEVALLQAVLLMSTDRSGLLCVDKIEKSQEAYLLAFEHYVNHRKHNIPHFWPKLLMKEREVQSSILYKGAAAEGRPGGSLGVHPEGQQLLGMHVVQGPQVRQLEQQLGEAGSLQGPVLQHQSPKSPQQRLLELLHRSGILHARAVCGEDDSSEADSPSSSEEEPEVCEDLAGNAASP
Method in brief: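 This follow-up to the GH3 luciferase screen checks specificity in a cell-free format. It measures SRC-2 coactivator peptide binding to TRα LBD by TR-FRET and scores loss of ratio signal relative to DMSO.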

THRB (gene 7068) = THRB (gene 7068) (UniProt P10828); test: TOX21_TRB_BLA_Antagonist_Followup_ratio: Tox21 Thyroid Hormone Receptor beta Antagonism Beta-lactamase (BLA) Follow-Up Assay, Ratio (AID 2283958)
Sequence of THRB (gene 7068) (P10828 whole entry, looked up, the tested form may be a part): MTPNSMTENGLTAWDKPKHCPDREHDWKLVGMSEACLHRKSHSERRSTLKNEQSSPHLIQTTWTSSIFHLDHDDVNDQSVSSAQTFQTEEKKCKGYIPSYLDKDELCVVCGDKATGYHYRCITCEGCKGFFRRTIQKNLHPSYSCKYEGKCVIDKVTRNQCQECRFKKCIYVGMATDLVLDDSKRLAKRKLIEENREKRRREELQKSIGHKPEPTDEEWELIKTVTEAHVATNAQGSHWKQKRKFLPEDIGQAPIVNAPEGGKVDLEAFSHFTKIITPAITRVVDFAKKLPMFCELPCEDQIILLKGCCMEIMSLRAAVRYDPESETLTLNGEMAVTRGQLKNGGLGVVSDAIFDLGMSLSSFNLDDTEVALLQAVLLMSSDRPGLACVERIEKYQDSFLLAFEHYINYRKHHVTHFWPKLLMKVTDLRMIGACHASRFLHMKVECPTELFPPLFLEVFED
Method in brief: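 In this antagonist-mode follow-up, a stably integrated GAL4-TRβ LBD fusion drives a UAS-beta-lactamase reporter in HEK293T cells. Loss of ratio signal relative to DMSO after 18 h treatment indicates activity; parallel CellTiter-Glo flags cytotoxicity.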

[3] = TOX21_TRB_BLA_Antagonist_Followup_viability: Viability Assessment in the Tox21 Thyroid Hormone Receptor beta Antagonism Beta-lactamase (BLA) Follow-Up Assay (AID 2283961)
Method in brief: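 Cytotoxicity is measured in parallel with the antagonist-mode TRβ beta-lactamase screen, using ATP-coupled luciferase luminescence. Engineered HEK293T cells are treated for 18 h with 11-point compound series in triplicate.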

[4] = TOX21_TR_RXR_BLA_Antagonist_Followup_viability: Viability Assessment in the Tox21 Thyroid Hormone Receptor beta Retinoid X Receptor alpha (RXRa) Antagonism Beta-lactamase (BLA) Follow-Up Assay (AID 2283979)
Method in brief: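 RXRa-bla HEK293T cells (2,500/well, phenol red-free DMEM, 2% charcoal-stripped FBS) were attached 5 h, then exposed to compounds at 11 concentrations in triplicate for 16 h at 37C. Viability measured by CellTiter-Glo ATP luminescence, bidirectional fitting versus DMSO.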

PGR (gene 5241) [5] = molecular target: PGR (gene 5241) (UniProt P06401); test: TOX21_PR_BLA_Followup_Agonist_ratio: Tox21 HEK293 Progesterone Receptor (PR) Agonism Beta-lactamase Follow-Up Assay, Ratio (AID 2283933)
Sequence of PGR (gene 5241) (P06401 whole entry, looked up): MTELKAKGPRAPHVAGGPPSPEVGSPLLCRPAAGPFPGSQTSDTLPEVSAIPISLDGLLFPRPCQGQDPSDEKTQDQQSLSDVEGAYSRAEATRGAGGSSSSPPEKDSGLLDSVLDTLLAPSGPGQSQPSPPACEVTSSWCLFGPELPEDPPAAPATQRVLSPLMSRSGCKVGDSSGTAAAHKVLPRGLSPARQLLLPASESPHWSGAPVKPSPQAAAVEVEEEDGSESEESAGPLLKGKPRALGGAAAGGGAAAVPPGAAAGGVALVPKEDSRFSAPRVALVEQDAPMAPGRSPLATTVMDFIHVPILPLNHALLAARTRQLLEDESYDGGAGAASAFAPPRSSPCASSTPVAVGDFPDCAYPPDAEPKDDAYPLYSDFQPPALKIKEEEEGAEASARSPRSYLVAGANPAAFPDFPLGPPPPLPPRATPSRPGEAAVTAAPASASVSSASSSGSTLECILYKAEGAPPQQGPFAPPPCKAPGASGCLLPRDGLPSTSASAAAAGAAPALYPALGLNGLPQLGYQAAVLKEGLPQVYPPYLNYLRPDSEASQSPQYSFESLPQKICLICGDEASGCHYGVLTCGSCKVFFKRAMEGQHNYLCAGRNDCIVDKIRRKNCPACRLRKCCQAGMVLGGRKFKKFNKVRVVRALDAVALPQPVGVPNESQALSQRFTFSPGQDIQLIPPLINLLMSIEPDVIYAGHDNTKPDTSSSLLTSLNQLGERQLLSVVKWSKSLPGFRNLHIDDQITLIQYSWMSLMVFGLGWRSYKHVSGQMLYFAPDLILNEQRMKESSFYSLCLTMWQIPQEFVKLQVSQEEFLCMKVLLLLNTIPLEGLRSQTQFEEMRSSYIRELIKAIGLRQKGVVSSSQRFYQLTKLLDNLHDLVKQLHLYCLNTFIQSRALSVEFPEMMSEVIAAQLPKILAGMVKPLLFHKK
Method in brief: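 Agonist-mode follow-up in HEK293T cells carrying a UAS-driven beta-lactamase reporter, grown in 2% charcoal-stripped serum. Compounds act for 16 hr; activity is the ch2/ch1 cleavage ratio, with same-well CellTiter-Glo viability run in parallel.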

PGR (gene 5241) [6] = molecular target: PGR (gene 5241) (UniProt P06401); test: TOX21_PR_BLA_Followup_Antagonist_ratio: Tox21 HEK293 Progesterone Receptor (PR) Antagonism Beta-lactamase Follow-Up Assay, Ratio (AID 2283934);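 note: PR-UAS-bla HEK293T cells stimulated with 1 nM R5020 agonist for 16 hr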
Method in brief: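 Antagonist mode used 1 nM R5020 (final) as agonist on a beta-lactamase reporter line in HEK293T cells. Activity was taken from the substrate cleavage ratio after 16 hr exposure.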

[7] = TOX21_PR_BLA_Followup_Agonist_viability: Viability Assessment in the Tox21 HEK293 Progesterone Receptor (PR) Agonism Beta-lactamase Follow-Up Assay (AID 2283935);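 note: signal loss means lower viability so actives are cytotoxic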
Method in brief: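 Multiplexed viability counter-screen: ATP-coupled luciferase signal measured after 30 min at room temperature, following 16 hr compound treatment of PR-UAS-bla HEK293T cells grown in charcoal-stripped serum.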

[8] = TOX21_PR_BLA_Followup_Antagonist_viability: Viability Assessment in the Tox21 HEK293 Progesterone Receptor (PR) Antagonism Beta-lactamase Follow-Up Assay (AID 2283936);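 note: hits lower the luminescence signal meaning cytotoxicity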
Method in brief: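 PR-UAS-bla HEK293T cells (3,000/well, 2% charcoal-stripped FBS) given compound plus R5020 agonist, 16 h at 37C. CellTiter-Glo added after bla read, 30 min at room temperature; luminescence loss indicates cytotoxicity.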

PGR (gene 5241) [9] = molecular target: PGR (gene 5241) (UniProt P06401); test: TOX21_PR_LUC_Followup_Agonist: Tox21 HEK293 Progesterone Receptor (PR) Agonism Luciferase Follow-Up Assay (AID 2283937; active = hit-call score of the fitted dose curve at least 0.9, where 1 is the maximum; inactive = score below 0.9)
Method in brief: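 Agonist mode: reporter cells carrying PR-A and luciferase are treated 16 h with test compounds at 37C. Luciferase induction is measured by luminescence and fitted upward against DMSO.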

PGR (gene 5241) [10] = molecular target: PGR (gene 5241) (UniProt P06401); test: TOX21_PR_LUC_Followup_Antagonist: Tox21 HEK293 Progesterone Receptor (PR) Antagonism Luciferase Follow-Up Assay (AID 2283938);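 note: curve fitted upward as signal gain over DMSO baseline despite antagonist label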
Method in brief: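 A follow-up to the PR bla screen using HEK293-PR-A-luc cells, multiplexed with cell viability to flag cytotoxicity. Reporter luminescence after 16 h compound exposure was analysed relative to DMSO.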

[11] = tested on: Thyroperoxidase (TPO), gene 54314; test: CCTE_Simmons_AUR_rTPO: CCTE's Amplex UltraRed Assay for Thyroperoxidase (TPO) Inhibition, Simmons Lab (AID 2283662);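 for AC50: potency for loss of signal meaning inhibition of peroxidase activity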
Method in brief: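 Rat thyroid microsomes (5 ug protein) were incubated with test compound (8 concentrations, 5 nM–87.5 uM final, 0.5% DMSO), 25 uM Amplex UltraRed and 300 uM H2O2 in 200 mM phosphate buffer for 30 min at 37C in the dark; fluorescence read at 544/590 nm.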

[12] = molecular target: Luciferin 4-monooxygenase (Photinus pyralis) (UniProt P08659); test: CCTE_Simmons_QuantiLum_inhib_2: CCTE's Firefly Luciferase Inhibition Assay, Simmons Lab (AID 2283767)
Sequence of Luciferin 4-monooxygenase (Photinus pyralis) (P08659 whole entry, looked up): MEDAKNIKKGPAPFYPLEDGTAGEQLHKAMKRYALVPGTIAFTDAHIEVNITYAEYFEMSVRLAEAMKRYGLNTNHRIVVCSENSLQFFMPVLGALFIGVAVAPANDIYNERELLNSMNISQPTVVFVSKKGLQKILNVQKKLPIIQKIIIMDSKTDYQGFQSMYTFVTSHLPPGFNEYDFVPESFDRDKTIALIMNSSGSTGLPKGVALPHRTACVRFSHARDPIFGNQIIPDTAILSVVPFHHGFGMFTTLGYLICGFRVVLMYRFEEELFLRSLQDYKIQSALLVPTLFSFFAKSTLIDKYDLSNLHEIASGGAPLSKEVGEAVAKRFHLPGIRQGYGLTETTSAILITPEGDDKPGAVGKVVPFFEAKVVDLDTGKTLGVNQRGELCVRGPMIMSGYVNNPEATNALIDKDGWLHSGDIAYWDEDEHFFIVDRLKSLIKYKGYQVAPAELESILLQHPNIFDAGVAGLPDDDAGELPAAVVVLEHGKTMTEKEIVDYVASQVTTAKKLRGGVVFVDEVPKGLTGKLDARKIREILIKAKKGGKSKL
Method in brief: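 Counter-screen for nonspecific enzyme inhibition: purified firefly luciferase incubated 30 min at 37C with chemicals up to 87.5 uM final, then luminescence measured after luciferin/dATP injection; activity fitted against DMSO baseline.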

[13] = CCTE_Simmons_CellTiterGLO_HEK293T: Viability Assessment in CCTE's Assays for Thyroperoxidase (TPO) Inhibition, Simmons Lab (AID 2283665)
Method in brief: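 Cytotoxicity counter-screen: human HEK293T cells in low-serum (1% FBS) medium receive test chemical, 5 nM to 87.5 uM final, for 24 h; ATP is quantified by luciferase luminescence.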

[14] = ACEA_ER_AUC_viability: ACEA Biosciences xCELLigence Real-Time Cell Analysis on Estrogen Receptor Agonism for Viability (AID 2283782);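 note: continuous compound exposure with impedance area under curve over 80 h; hit means loss of impedance signal meaning reduced cell growth or viability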
Method in brief: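 T47D cells preconditioned in phenol red-free RPMI with charcoal-stripped FBS, then dosed with 8-point 1:4 series from 100 uM (up to 0.5% DMSO). Impedance monitored up to ~80 h; area-under-curve loss versus DMSO taken as viability.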

Structure (SMILES): COc1ccc2c(c1)N(C[C@H](C)CN(C)C)c1ccccc1S2
- outcome [1]: inactive
- AC50 [2]: 2.79 µM (active)
- outcome (THRA (gene 7067)): inactive
- outcome (THRB (gene 7068)): inactive
- outcome [3]: inactive
- outcome [4]: inactive

Structure (SMILES): Clc1ccc2c(c1)Nc1ccccc1S2
- outcome (PGR (gene 5241) [5]): inactive
- AC50 (PGR (gene 5241) [6]): 19.4 µM (active)
- outcome [7]: inactive
- outcome [8]: inactive
- outcome (PGR (gene 5241) [9]): inactive
- AC50 (PGR (gene 5241) [10]): 28.9 µM (active)

Structure (SMILES): O=C(NO)c1ccccc1O
- AC50 [11]: 0.358 µM (active)
- outcome [12]: inactive

Structure (SMILES): OCc1ncccc1O
- outcome [11]: inactive
- outcome [13]: inactive
- outcome [12]: inactive

Structure (SMILES): CC1=CC(=O)CCC1
- outcome [14]: inactive

Structure (SMILES): O=c1cc(O)cc[nH]1
- outcome [11]: inactive

Structure (SMILES): CCN1CCCC1CNC(=O)c1cc(S(=O)(=O)CC)c(N)cc1OC (configuration not stated)
- outcome [1]: inactive

Structure (SMILES): OC(c1ccccc1)c1ccccc1
- outcome [11]: inactive
- outcome [12]: inactive

Structure (SMILES): CC1(C)OC(=O)Nc2ccc(Br)cc21
- outcome (PGR (gene 5241) [5]): inactive
- outcome (PGR (gene 5241) [6]): inactive
- outcome [7]: inactive
- outcome [8]: inactive
- outcome (PGR (gene 5241) [9]): inactive
- outcome (PGR (gene 5241) [10]): inactive

Structure (SMILES): C=CCc1cc(OC)c(O)c(C(=O)NCCO)c1
- outcome [1]: inactive

Structure (SMILES): CN1CCC(=C2c3ccccc3CC(=O)c3sccc32)CC1
- outcome [1]: inactive

Structure (SMILES): Cc1ccc(O)c([C@H](CCN(C(C)C)C(C)C)c2ccccc2)c1
- outcome [1]: inactive

Structure (SMILES): NC(=O)Oc1ccc(Cc2ccccc2)cc1
- outcome [1]: inactive
